# Data: ChEMBL document CHEMBL3988442, “University of Dundee, Small-Polar-MMV Screening Library” (2021)
# Screen size: about 48,000 compounds; about 13,000 (27%) showed an effect of 50% or more. This is one part of the list.
# System: Wolbachia pipientis
# Experiment: Anti-Wolbachia Cell-Based Screen
# Type: functional
# Set-up: scale not given: in the data most compounds retested in dose-response had high values
# Details: 5 µM
row,Structure (SMILES),Percent Effect
1,CCC(CC)(CNC(=O)c1cccn1Cc1cccnc1)N(C)C,-9.831%
2,OC(CN1CCC(c2ccn[nH]2)CC1)c1cc(F)ccc1F (configuration not stated),116%
3,CCC1(CO)CCCN(C(=O)c2ccc(N3CCN(C)CC3)cc2)C1 (configuration not stated),-10.61%
4,CCc1c(C)nc2n(c1=O)CC(C(=O)Nc1ccccc1F)CS2 (configuration not stated),-0.8379%
5,Cc1ccccc1-n1cc(-c2ccnc(N3CCCC(O)C3)n2)cn1 (configuration not stated),107.7%
6,NC(=O)NC(=O)CCSc1ccccc1Cl,-10.1%
7,CNC(=O)C1Cn2ccnc2C2(CCN(Cc3csc(C)n3)CC2)O1 (configuration not stated),2.029%
8,Fc1cc(CNCc2ccc3c(c2)CCO3)ccc1N1CCOCC1,14.1%
9,CC(C)(C)SCC(=O)NC(C)(C(N)=O)c1cccc(Cl)c1 (configuration not stated),113.7%
10,COc1cc(CO)c(OC)c2c1OCO2,0.3319%
11,O=C(NCCC1CCCCO1)c1cc(COc2cncc(Cl)c2)on1 (configuration not stated),-5.256%
12,CCc1cc(N2CCC(NC(=O)CCC3CCCO3)CC2)ncn1 (configuration not stated),-4.201%
13,CCCN(CCC)Cc1nnsc1Cl,-13.3%
14,O=C(O)C1(Cc2ccccc2Cl)CCN(c2ncccc2F)CC1,-2.228%
15,CN1CCO[C@@H]2CN(S(=O)(=O)c3ccccc3F)CC[C@@H]2C1.O=C(O)C(F)(F)F,-5.27%
16,COc1ccc(CNC(=O)CNc2ccccc2OC)cc1,-12.04%
17,O=C(NCC1CCCOC1)c1ccc(-c2cccs2)[nH]c1=O (configuration not stated),1.044%
18,Cc1cc(C)n(C2CCCN(C(=O)c3cn4cccnc4n3)C2)n1 (configuration not stated),140.9%
19,Cc1cc(C)cc(C(C)NCc2nnc(C)s2)c1 (configuration not stated),-26.09%
20,O=C(NC1CC1)c1cnc2n1CCCC2,4.998%
21,CCc1nc(C2CCCN(C(=O)c3cccc4c3ccn4C)C2)no1 (configuration not stated),-5.539%
22,COCc1cccc(CNc2cnn(C(C)(C)C)c(=O)c2Cl)c1,-38.78%
23,CN1CCN(C(=O)c2ccnc(N3CCOC(C(F)(F)F)C3)c2)CC1 (configuration not stated),130.4%

row,Structure (SMILES),Percent Effect
1,COCCNc1nc2c(c(NCc3ccncc3)n1)CCNCC2,24.23%
2,CCc1cn[nH]c1C1CCN(C(=O)c2cccc(O)c2C)CC1,-3.715%
3,CNC(=O)CN1CCC(CN(C)Cc2ccccc2N(C)C)CC1,105.8%
4,CC(C)N1[C@H](Cn2cncn2)C[C@@H]2CN(Cc3ccsc3)CC[C@@H]21.O=C(O)C(F)(F)F,4.812%
5,Cc1nn(C)c2nc(N3CCNC(=O)C3Cc3ccccc3)sc12 (configuration not stated),4.207%
6,N#Cc1ccc(CN2CCCN(CCCn3cncn3)CC2)cc1,-13.2%
7,CC(C)(C)c1cnc(CN2C(=O)CC3(CCSC3)C2=O)o1 (configuration not stated),-9.013%
8,CN(C)CC(=O)N1CCO[C@@H]2CC(COCc3ccncc3)C[C@H]21 (some centres not stated),100.6%
9,CN1C(=O)CCC12CCN(S(=O)(=O)c1ccccc1)CC2,-37.9%
10,NCCSc1nccc(-c2cnc(C3CC3)nc2-c2ccco2)n1,112.5%
11,CNC(=O)c1cccnc1NCc1ccc(Cn2cccn2)cc1,-20.21%
12,Cc1noc(C2CCN(C(=O)CCNS(C)(=O)=O)CC2)n1,-0.9329%
13,Cc1ccccc1C(=O)N1C[C@@H]2OCCN(c3ncccn3)[C@@H]2C1.O=C(O)C(F)(F)F,105.7%
14,CCN(CC(=O)Nc1c(C)n[nH]c1C)CC(O)c1ccc(C)cc1 (configuration not stated),-7.699%
15,CCc1cnc(N2CCN(Cc3ccncc3)CC2)s1,-22.29%
16,O=C(c1cccnc1)N1CCCC1C1CCN(Cc2ccccc2)CC1 (configuration not stated),-39.09%
17,CC(C)n1nc(CN2CCOCC2)c2c1CN(Cc1ccsc1)C2.O=C(O)C(F)(F)F.O=C(O)C(F)(F)F,-3.193%
18,O=C(CCS(=O)(=O)c1ccccc1)NCCCn1cccn1,91.43%
19,CS(=O)(=O)N1Cc2ccccc2CC2(CCN(Cc3ccncc3)C2)C1 (configuration not stated),115%
20,Cc1nc(CN2CCN(c3nc4c(s3)c(C)nn4C)CC2)cs1,119.2%
21,CC(=O)N1CCN([C@@H]2CC[C@@H](NC(=O)c3cncc(C)c3)[C@H]2O)CC1,-9.247%
22,CCn1c(C)nnc1CN(C)C1CCN(CCOc2ccccc2)C1 (configuration not stated),149.5%
23,CCC(=O)N1CC[C@H]2[C@H](C[C@@H](CN3CCCC3)N2c2nccs2)C1.O=C(O)C(F)(F)F.O=C(O)C(F)(F)F,104%

row,Structure (SMILES),Percent Effect
1,CC(=O)N1CC2(CCN(Cc3ccc(Cl)cc3)CC2)Cc2ccccc21,118.6%
2,O=C(O)C(F)(F)F.O=C(c1ccco1)N1C[C@H]2CCCN(Cc3cccs3)[C@H]2C1,-3.839%
3,Cc1ccccc1SCC(=O)Nn1cnnc1,-2.526%
4,c1cnc2c(c1)nc1n2[C@@H](CNCc2nccs2)COC1,-1.802%
5,Cc1ccc(C2COCCN2C(=O)c2ccc(CN(C)C)cc2)o1 (configuration not stated),-6.944%
6,CCn1c(C2CCCN(Cc3cc(F)ccc3OC)C2)nn(C)c1=O (configuration not stated),-8.154%
7,CN1CCOC(CNCc2nc(-c3ccoc3)no2)C1 (configuration not stated),-1.201%
8,CN(Cc1noc2c1CCCC2)C(=O)Cn1c(=O)cnc2ccccc21,5.556%
9,CCN(CC)C(=O)C1CCC(=O)N(CCc2cccc(F)c2)C1 (configuration not stated),5.387%
10,CN(Cc1ccoc1)C(=O)C1CC(=O)N(Cc2ccncc2)C1 (configuration not stated),3.123%
11,CCSCCC(=O)N1CCc2[nH]nc(COc3ccccc3)c2C1,89.78%
12,Cc1cc(N(C)C)cc(C2CCN(S(=O)(=O)c3cccs3)C2)n1 (configuration not stated),93.47%
13,Cc1nccn1C1CCCN(C(=O)c2cccc(OCC(N)=O)c2)C1 (configuration not stated),92.13%
14,OCC1CCCCN1Cc1cc(O)c2cccc(F)c2n1 (configuration not stated),-10.07%
15,Cc1cnn(CC2CCCN2c2ncnc3ccccc23)c1 (configuration not stated),-22.63%
16,COc1nn(C)c2c1CCCN(C(=O)c1c[nH]cn1)C2,-44.84%
17,Cn1nnc2c1CCN(S(C)(=O)=O)C2COCC1CC1 (configuration not stated),-21.64%
18,O=S(=O)(NCC1(O)CCOc2ccccc21)c1ccccc1Br (configuration not stated),15.3%
19,CC(C)C[C@H](NC(=O)CNC(=O)OC(C)(C)C)C(=O)OC(C)(C)C,3.003%
20,CCc1nonc1NC(=O)C(C)Oc1ccccc1F (configuration not stated),-3.063%
21,COCc1nc(N(C)C/C=C/c2ccccc2)c2cnn(C)c2n1,-13.22%
